Measured values from the supplement of paper PMC6555819.

What was measured:
Assay in all cases: PBM binding z-score (relative to random genomic background probes); higher = stronger binding; sequences stand for … in GC…GCGATTGACAGCGTAGAATGAAGG
[1] = system: RARb homodimer (NR concentration 270 nM)
Method in brief: (§1)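 Random background probes are the reference for binding z-scores. These scores derive from regression-normalized fluorescence on custom Agilent 4×180K protein-binding microarrays incubated 1 h with ligand-free nuclear receptor dimers. Binding was detected with antibodies against each partner (one per run).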

[2] = system: RARg:RXRa (NR concentration 270 nM, RXRa partner concentration 90 nM)
Method in brief: as §1

[3] = system: RARg homodimer (NR concentration 270 nM)
Method in brief: as §1

[4] = system: RXRa DBDmut IVT, anti-RXR (DBD mutation: RXRa K156A/R161A, NR concentration 90 nM)
Method in brief: as §1

[5] = system: RXRa homodimer (NR concentration 180 nM)
Method in brief: as §1

[6] = system: THRa:RXRa (NR concentration 90 nM, RXRa partner concentration 90 nM)
Method in brief: as §1

[7] = system: THRa homodimer (NR concentration 90 nM)
Method in brief: as §1

[8] = system: VDR:RXRa (NR concentration 270 nM, RXRa partner concentration 90 nM)
Method in brief: as §1

[9] = system: VDR homodimer (NR concentration 270 nM)
Method in brief: as §1

Sequence	PBM binding z-score [1]	PBM binding z-score [2]	PBM binding z-score [3]	PBM binding z-score [4]	PBM binding z-score [5]	PBM binding z-score [6]	PBM binding z-score [7]	PBM binding z-score [8]	PBM binding z-score [9]
TCTTGTAGATCAAACGTTAAGAAAGCCGAAGCCT	-0.779	-0.146	-0.238	0.749	0.138	-0.412	-0.567	0.359	-0.573
AGAATGAGGTTATTAAGATCAGGCAATTGCGGTC	0.685	1.05	0.712	1.89	1.65	2.22	0.632	2.48	1.24
CCGAGTAGGTTATGGGGCACTCAGGCAACGGTGA	0.946	0.475	0.553	-0.264	0.805	0.385	0.0948	-0.0808	0.0125
TGAATGAGGTTATAAGTTCAGGGAACGTTGCAAA	2.54	4.88	2.27	1.49	3.46	2.58	0.487	3.67	2.85
CCTTATGGGTCACTGACAGGTTATAGCATTTGGA	3.37	5.28	3.89	1.05	4.43	2.59	0.464	2.89	0.502
ATCTCTAGGTAACAAGTTCAGTGAAAGAGAGGAC	1.78	1.52	1.61	1.06	0.955	1.68	0.986	2.13	3.36
ACAGACAGGTGAGTGAAGCTAACTCAGCTGGACG	-0.638	-0.0417	0.288	-0.672	-0.0844	-0.381	-1.16	-0.513	-1.08
TCATATAGATAATACAGGTGAAAGTCGGCATCTA	0.362	0.456	0.632	2.07	1.02	0.394	0.216	1.17	0.608
ATACCAAGGTGATCGTGAGGTCGTCGATACTAAC	1.61	2.45	0.868	0.301	1.56	3.52	2.54	2.72	1.95
CAAACTAGGTCACAGATGTCAAAGTCCGTGCGTA	3.51	4.42	4.89	2.36	3.86	3.36	1.68	4.5	1.91
CCTTACGGGTCAGTCCAGGTTATAGCATCGGAGT	2.69	3.23	3.53	0.751	2.55	4.66	0.627	2.9	1.12
GCTTACGGGTCAACGGTTATAGCATGAATAGAAT	2.84	4.92	4.66	2.06	5.29	2.59	-0.0988	3.88	0.695
GCGACTGGGGCATTAGCAGGTTACCATAACTTAA	0.877	0.345	0.226	0.29	0.0797	0.892	0.101	-0.196	-0.236
ACTAGCAGGCCAAGTTTGGGTCACTCCAACAAAG	2.33	2.23	1.55	0.0144	0.704	2.47	1.05	0.642	0.157
TGAATTAGGTTATAAGATCAGGGAACGTTGCAAA	-0.204	0.498	0.508	-0.196	0.503	0.533	0.0659	-0.0623	0.321
CGTCCAAGGTCAATGCTAGGTCAGTCAAAGCATT	5.08	7.7	6.73	3.62	5.82	4.52	2.99	–	3.23
